A word on the Inhibition: it is the percentage by which the read-out fell short of the control. A higher Inhibition goes with a response far below the control.

Structures are written as SMILES.

This assay has as its system Plasmodium falciparum. Kind of assay: GSK_TCMDC: Inhibition of Plasmodium falciparum 3D7 in whole red blood cells, using parasite LDH activity as an index of growth. Test compounds present at 2uM. In kind it is functional.
Compound `COc1ccc2nccc([C@@H](O)CN3CCC(NC[C@H](Cc4ccccc4)NC(=O)OC(C)(C)C)CC3)c2c1.O=C(O)C(=O)O` showed an Inhibition of 98%.

Turning to `CC(C)(CNCc1ccc(F)c(F)c1)c1nc(-c2ccnc(N)n2)c(-c2ccc(Cl)c(O)c2)[nH]1.Cl`, the Inhibition stood at 99%.

In turn, `Fc1ccc2[nH]c(-c3ccc(-c4ccc(CNCCN5CCNCC5)cc4)cc3)nc2c1.O=C(O)C(F)(F)F` had an Inhibition of 96%.

The compound `COc1ccc(S(=O)(=O)NC2CCN(CCNC(=O)Nc3cc(C)nc4ccccc34)C2)cc1` (centres undefined) returned an Inhibition of 88%.

Regarding `CCN1CCCC1CNC(=O)c1cc2c(-c3ccc(Cl)cc3)nn(C)c2s1` (centres undefined), the Inhibition was 96%.

In the case of `COc1ccc(CCNCCCCCNCCc2ccc(Cl)cc2)cc1OC.Cl`, the Inhibition is given as 100%.

For the compound `COc1ccc(C(=O)N[C@@H](CC(C)C)C(=O)N[C@H](/C=N/NC(=O)c2ccccc2)CCc2ccccc2)cc1OCCN1CCOCC1`, the Inhibition was 96%.

For the compound `CN1CCC[C@@H](Oc2cc3c(cc2Br)CCN3C(=O)Nc2ccc(-c3ccncc3)c(Cl)c2)C1`, the Inhibition was 99%.

Consider `O=C(Nc1ccc(OC2CCN(Cc3ccc(F)cc3)CC2)c(Cl)c1)c1ccco1.O=C(O)C(F)(F)F`, for which the Inhibition is reported as 95%.

`Cc1ccc(-c2nc3ccccc3o2)cc1NCc1cc(Cc2ccccc2)ccc1O`: the Inhibition is recorded as 82%.

`O=C1SC(=Cc2ccc(O)c(O)c2)C(=O)N1c1ccccc1` returned an Inhibition of 91%.

Turning to `Cc1cc(NCC2CCN(CC3CCCCC3)C2)nc(Nc2ccc(Br)cc2)n1` (centres undefined), the Inhibition turned out to be 100%.

`Cc1cccc(Cn2nc(-c3ccccc3)c(N3CCCCC3)cc2=O)c1` came in with an Inhibition of 98%.

In turn, `CN(C)CCCOc1c(C(C)(C)C)cc(-c2cc(C(C)(C)C)c(OCCCN(C)C)c(C(C)(C)C)c2)cc1C(C)(C)C` showed an Inhibition of 100%.

Values taken from ChEMBL document CHEMBL1157539, “Thousands of chemical starting points for antimalarial lead identification” (Nature, 2010).
